HTT aggregate: inhibitors of mutant huntingtin aggregate formation in PC12 cells; Potency, µM (doses to about 46.1 µM), usual class: inhibitors; PC12 HttQ103-GFP aggregates, Acumen cytometry, 40 h; AID 1688; hit rate 1.1% among 220,000; further: nearly all actives have a fitted effect of over 60% in size
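Huntingtin Q103 exon 1–GFP aggregates in induced PC12 cells (100 nM tebufenozide) were quantified by cytometry from lysates, with compounds dosed in titration.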
JMJD2E inh: JMJD2E (human) inhibition. B2RXH2. JMJD2E catalytic domain, FDH-coupled NADH fluorescence (FDH is formaldehyde dehydrogenase). Potency, µM (top dose mostly 57.1 µM), most hits filed as inhibitors. hit rate 1.6% among 230,000. AID 2147; active means well fitted inhibition curve with a large enough effect, not every such curve was filed as active; inconclusive means small, poorly fitted or top-dose-only effect, or another doubt; inactive means no such curve, though single readings can be large or run the other way; further: nearly all actives have a fitted effect of over 50% in size
VDR inhibitor: blocks the human vitamin D receptor | VDR-SRC2-3 peptide fluorescence polarization, 2 h | Potency, µM, actives largely listed as inhibitors | hit rate 0.93% among 400,000
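Two reagent solutions held at 4 deg C in the dark were dispensed, compounds pinned at 23 nl, and the mixture incubated 2 h at room temperature. Read-out: fluorescence polarization of VDR–SRC2-3 peptide binding.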
GoLoco inh red: RGS12 GoLoco-Gai1 interaction inhibition. P63096. Gai1:RGS12 GoLoco peptide FP, rhodamine, 10 min. hit rate 0.44% among 230,000. Potency, µM (titrated, usually from 61.6 µM), hits mostly inhibitors; active means well fitted inhibition curve with a large enough effect, not every such curve was filed as active; inactive means no such curve, though single readings can be large or run the other way; further: nearly all actives have a fitted effect of over 30% in size
Target sequence (P63096 whole entry, looked up): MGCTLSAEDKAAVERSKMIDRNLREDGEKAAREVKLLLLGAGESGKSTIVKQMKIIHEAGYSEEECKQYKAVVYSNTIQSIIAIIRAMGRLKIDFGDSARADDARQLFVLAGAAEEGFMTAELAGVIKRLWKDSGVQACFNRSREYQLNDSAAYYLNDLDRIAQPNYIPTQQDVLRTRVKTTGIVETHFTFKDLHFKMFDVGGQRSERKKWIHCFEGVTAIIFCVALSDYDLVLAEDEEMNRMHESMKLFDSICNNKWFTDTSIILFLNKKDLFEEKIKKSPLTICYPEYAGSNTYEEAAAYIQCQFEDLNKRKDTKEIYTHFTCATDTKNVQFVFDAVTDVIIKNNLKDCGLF
FBPA coupling cs: coupling enzyme interference in Giardia aldolase counter-screen; coupling enzyme system counterscreen, AmpLite Red fluorescence; activity change, negative = inhibition, % at 58.2 µM, hits read low; hit rate 0.67% among 290,000; AID 2472; in the data active means activity change below about -30%
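Compounds tested against the coupling enzymes alone at 57.5 uM final; readout was AmpLite Red fluorescence (525/598 nm) after 20 min at RT.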
HTT cytoprotect: cytoprotection in Huntington HTT-Q103 PC12 cell model | hit rate 0.14% among 230,000 | Potency, µM (titrated, usually from 56.4 µM), usual class: activators | PC12 HTT-Q103 induced, cytoprotection, ATP luminescence, 40 h; further: nearly all actives have a fitted effect of over 45% in size
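Rat PC12, Q103 Htt exon1-GFP fusion, ecdysone promoter; tebufenozide inducer 100 nM final; compound titration; qHTS, 1500 cells/well; ATPlite luminescent read.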
Hits are given with their value; ! = repeats disagree; [ ] = dose if it differs, or a comment. An excerpt weighted towards active compounds, which were near 2.3% of everything screened. Unless noted, the call rests on the fitted dose curve; in most records, active means well fitted curve in the direction sought with a large enough effect; inconclusive means small, poorly fitted or top-dose-only effect, or another doubt; inactive means no such curve, though single readings can be large; an effect the other way counts as inactive or inconclusive.

CO[C@@H]1COC(=O)C/C=C\[C@@H](C)COC(=O)[C@H](Cc2ccccc2)NC(=O)C/C=C\[C@H]1C was read as FBPA coupling cs inactive and HTT cytoprotect inactive[10 µM].
`O=C(Cn1cc(C(=O)c2ccco2)c2ccccc21)Nc1ccccc1C(F)(F)F` gave VDR inhibitor inactive.
CCn1c(C)cc(/C=C2/NC(=O)N(CC(=O)Nc3cccc(C)c3)C2=O)c1C was read as HTT aggregate inactive, JMJD2E inh 22.4µM, VDR inhibitor inactive, GoLoco inh red inactive, FBPA coupling cs inactive and HTT cytoprotect inactive[10 µM].
O=C(O)c1ccc(Nc2ccc([N+](=O)[O-])c3nonc23)cc1 was read as VDR inhibitor inactive and FBPA coupling cs inactive.
CCc1nc(N2CCN(Cc3ccc4c(c3)OCO4)CC2)c2oc3ccccc3c2n1 was read as HTT aggregate inactive, JMJD2E inh inconclusive, VDR inhibitor inactive, GoLoco inh red inactive, FBPA coupling cs inactive and HTT cytoprotect inactive.
C#CCOCCOCCOCCNc1nc(N2CCN(C(=O)[C@H](CCC(=O)O)n3cc([C@@H](N)CO)nn3)CC2)nc(N2CCN(C(=O)[C@H](CCC(=O)O)n3cc([C@@H](N)CCSC)nn3)CC2)n1 was read as VDR inhibitor inactive.
For O=C(CCCCn1c(=O)c2ccccc2n(CC(=O)Nc2ccc(F)cc2F)c1=O)NCc1ccccc1Cl the results were VDR inhibitor inactive.
Cc1cccc(N=Cc2[nH]c3ccc(Br)c(Cl)c3c2O)c1 was read as HTT aggregate inactive, JMJD2E inh inactive, VDR inhibitor inactive, GoLoco inh red inactive, FBPA coupling cs -33 and HTT cytoprotect inactive[10 µM].
For Cc1oc2ccc(O)c(CN3CCN(C)CC3)c2c1C(=O)Nc1cccc(C(F)(F)F)c1 the results were VDR inhibitor inactive.
CNc1nc(-c2cccc(NS(C)(=O)=O)c2)nc2ccccc12 was read as VDR inhibitor 45µM, GoLoco inh red inactive, FBPA coupling cs inactive and HTT cytoprotect inactive.
For CN(C)c1ccc2cc(S(=O)(=O)O)cc(O)c2c1 the results were VDR inhibitor 50µM.
CCn1c(N)c(C(=O)NCC2CCCO2)sc1=S (centres undefined) was read as HTT aggregate inactive, JMJD2E inh inactive, VDR inhibitor 35µM, GoLoco inh red inactive, FBPA coupling cs inactive and HTT cytoprotect inactive.
Screening Cc1ccc(NC(=O)Cn2c(=O)n(CCCCC(=O)NCCc3ccc(Cl)cc3)c(=O)c3ccccc32)cc1 returned VDR inhibitor inactive.
Cc1ccc(N2CSC3=C(C#N)C(c4cccs4)CC(=O)N3C2)cc1 (centres undefined) was read as HTT aggregate inactive, JMJD2E inh inconclusive, VDR inhibitor 79.4µM, GoLoco inh red inactive, FBPA coupling cs inactive and HTT cytoprotect inactive.
`COc1cccc(-n2nnnc2S(C)(=O)=O)c1` gave HTT aggregate 2.5µM, JMJD2E inh inactive, VDR inhibitor 45µM, GoLoco inh red inactive, FBPA coupling cs inactive and HTT cytoprotect inactive.
For CN(C)c1ccc(NC(=S)c2ccccn2)cc1 the results were HTT aggregate inconclusive, JMJD2E inh 18µM, VDR inhibitor inactive, GoLoco inh red inactive, FBPA coupling cs inactive and HTT cytoprotect inactive.
Screening O=C1c2ccccc2C(=O)c2c1oc(C(F)(F)F)c2C(=O)c1ccccc1 returned HTT aggregate 5.01µM, JMJD2E inh inactive, VDR inhibitor inactive, GoLoco inh red inactive, FBPA coupling cs inactive and HTT cytoprotect inactive[10 µM].
CCNC(=O)c1sc(=S)n(CC)c1N was read as HTT aggregate inactive, JMJD2E inh inactive, VDR inhibitor inactive, GoLoco inh red inactive, FBPA coupling cs inactive and HTT cytoprotect inactive.
For O=C(O)c1cccc(NC2=C(N3CCOCC3)C(=O)c3ccccc3C2=O)c1 the results were HTT aggregate inactive[9.22 µM], JMJD2E inh inconclusive, VDR inhibitor 71µM, GoLoco inh red inactive, FBPA coupling cs inactive and HTT cytoprotect inactive[10 µM].

Compound activity from PubChem.
